Several values for one entry are separate records, joined by “and”; a condition that tells them apart may be missing. Equal entries are not always repeated. Activity calls are given as the source filed them. The calls were made as follows: active = hit-call score of the fitted dose curve at least 0.9, where 1 is the maximum; inactive = score below 0.9.
read-out: 3-Hydroxy-3-Methylglutaryl-CoA Synthase 2 (HMGCS2), HMGCS2 (gene 3158); experiment: LTEA_HepaRG_HMGCS2: Life Technologies and Expression Analysis (LTEA) Assay for 3-Hydroxy-3-Methylglutaryl-CoA Synthase 2 (HMGCS2) using HepaRG (AID 2283504); conditions: mRNA level, 48 h; actives raise or lower the signal
Procedure: LTEA_HepaRG is a cell based, multiplexed-readout assay that uses HepaRG, a human liver cell line, with measurements taken at 48 hours after chemical dosing on a 96-well plate.LTEA_HepaRG_HMGCS2 is one of 102 assay component(s) measured in the LTEA HepaRG cell culture assay. It is a marker of Steatosis.Data from the assay component LTEA_HepaRG_HMGCS2 was analyzed into 1 endpoint. This assay endpoint, LTEA_HepaRG_HMGCS2, was analyzed with bidirectional fitting relative to DMSO as the negative control and baseline of activity. Using a type of inducible reporter, measures of mRNA induction for gain or loss-of-signal activity can be used to understand regulation of transcription factor activity. To generalize the intended target to other relatable targets, this assay endpoint is annotated to the lyase intended target family, where the subfamily is HMG-CoA synthase.
A total of 1060 chemcials from the ToxCast library were tested in eight-point concentration-response experiments. Cell culture and cytotoxicity assays were conducted at Thermo Fisher Scientific's Custom Services facility (Madison, WI). A single lot of human HepaRG cells (Thermo Fisher Scientific, Frederick, MD) was used for the cell culture experiments. 96-well format collagen type I coated plates of human HepaRG cells were prepared using established methods. Briefly, cryopreserved HepaRG cells were thawed, plated at a density of approximately 100,000 cells/well in HepaRG Thaw, Plate, and General Purpose media (HPRG770, Thermo Fisher Scientific), and incubated for 48 hours. 0.5% DMSO was selected as vehicle control to balance the requisite need of DMSO in HepaRG cultures to maintain differentiation (for example, baseline metabolism, proportions of hepatocytes vs. cholangiocytes), while enabling further hepatic receptor pathway activation (for example, PXR and CAR) in response to chemical exposure. 48 hours after plating, the culture medium was replaced with HepaRG Serum-Free Incudtion Media. Cells were exposed to each test chemical in duplicate and maintained in CO2 incubators for another 48 hours. Chemical plates were thawed to room temperature and 200x concentrations of treatment groups were prepared. 8-point conentration-reponse curves were made with the highest exposure at 100 uM, followed by half-log dilutions, all in 0.5% DMSO. Each test plate contained variouse controls, induction positive controls (1mM phenobarbital), cytotoxicity positive controls ([…] aflatoxin B1), vehicle controls (0.5% DMSO), and total lysis controls (0.5% DMSO). Cell morphology images were taken using an Essen IncuCyte FLR automated microscope, with six 96-well plates imaged in about 24 minutes. Images were captured and exported and JPEG files. Spent culture media was transfered to black-well plates for the LDH assay, and remaining media was sorted at -80 C for later use. Cells were treated with RLT buffer and frozen until shipped for gene expression analysis. Total RNA was isolated from the cell suspension in 75 uL of Buffer RLT (Qiagen, Germantown, MD 20874) by Quintiles/Expression Analysis (Durham, NC) using a custom isolation procedure. Total RNA from each plate well was transferred to a preamplification plate. Fluidigm's 96.96 Dynamic ArrayTM (Fluidigm, Amsterdam, the Netherlands) technology was used for gene expression analyses by quantitative reverse transcription polymerase chain reaction (qRT-PCR, performed by Quintiles/Expression Analysis, Durham, NC)89. Standard TaqManTM Assays (Applied Biosystems/ThermoFisher Scientific, Foster City, CA) were used to assess the expression of 93 genes selected based on their selectivity and sensitivity to important hepatic receptors known to be modulated by environmental chemicals; importance in human hepatocyte functionality; and hepatotoxicity. […]

With Oc1ccc(C(c2ccc(O)cc2)C(Cl)(Cl)Cl)cc1 as the compound, how does the AC50 read?
The AC50 was 92.8 µM (active).

For c1ccc2[nH]c(-c3cscn3)nc2c1, which outcome is on record?
Its outcome is “inactive”.

CCOC(=O)C(C)Oc1ccc(Oc2cnc3cc(Cl)ccc3n2)cc1 (stereo not given) was tested. Which outcome did it give?
Its outcome is “inactive”.

With C[C@]12C[C@H](O)[C@H]3[C@@H](CCC4=CC(=O)CC[C@@]43C)[C@@H]1CC[C@@H]2C(=O)CO as the compound, how does the outcome read?
Its outcome is “inactive”.

How did the outcome turn out when CCOC(=O)c1ccc(O)cc1 was run?
Its outcome is “inactive”.

CCCCC(CC)COC(=O)c1ccccc1C(=O)O (stereo not given) was tested. Which outcome did it give?
Its outcome is “inactive”.

For CCOC(=O)C(C)Oc1ccc(Oc2nc3ccc(Cl)cc3o2)cc1 (stereo not given), which outcome is on record?
The outcome was “inactive”.

For CCCOC(=O)c1ccc(C(=O)OCCC)nc1, which outcome is on record?
Its outcome is “inactive”.

With CCSC(=O)N(CC(C)C)CC(C)C as the compound, how does the outcome read?
The outcome was “inactive”.

With c1ccc(Nc2ccccc2)cc1 as the compound, how does the outcome read?
Its outcome is “inactive”.

With S=C(S)NCCNC(=S)S.[Mn+2].[S-]C([S-])=NCCN=C([S-])[S-].[Zn+2] as the compound, how does the AC50 read?
The AC50 was 2.25 µM (active) and 1.36 µM (active) and 1.93 µM (active).

For C[C@]12CC[C@@H]3c4ccc(O)cc4C[C@@H](CCCCCCCCCS(=O)CCCC(F)(F)C(F)(F)F)[C@H]3[C@@H]1CC[C@@H]2O (stereo not given in full), which AC50 is on record?
Its AC50 is 33.6 µM (active).

CSC(=O)c1cccc2nnsc12 was tested. Which outcome did it give?
The outcome was “inactive”.

With O=C(c1ccccc1)C1CCCCC1 as the compound, how does the outcome read?
The outcome was “inactive”.

For CCN(CC)C(=O)c1cccc(C)c1, which outcome is on record?
The outcome was “inactive”.

How did the outcome turn out when CCCN(CCC)C(=O)SCC was run?
Its outcome is “inactive”.

COCCO was tested. Which outcome did it give?
Its outcome is “inactive”.

How did the AC50 turn out when CCN(Cc1c(F)cccc1Cl)c1c([N+](=O)[O-])cc(C(F)(F)F)cc1[N+](=O)[O-] was run?
Its AC50 is 50 µM (active).

How did the outcome turn out when O=C(c1ccc(O)cc1O)c1ccc(O)cc1O was run?
Its outcome is “inactive”.

Which AC50 does the source give for Cc1nn(C)c(Oc2ccccc2)c1C=NOCc1ccc(C(=O)OC(C)(C)C)cc1 here?
Its AC50 is 12.4 µM (active).

How did the AC50 turn out when O=C(Nc1ccc([N+](=O)[O-])cc1Cl)c1cc(Cl)ccc1O was run?
The AC50 was 2.59 µM (active).

CCOC(=O)NCCOc1ccc(Oc2ccccc2)cc1 was tested. Which AC50 did it give?
Its AC50 is 77.1 µM (active).

O=C(O)C1(C(=O)Nc2ccc(Cl)cc2Cl)CC1 was tested. Which AC50 did it give?
Its AC50 is 81 µM (active).

For CCNc1nc(N)nc(Cl)n1, which outcome is on record?
Its outcome is “inactive”.

With CN(C)C(=O)Nc1ccc(Cl)c(Cl)c1 as the compound, how does the outcome read?
Its outcome is “inactive”.

With COC(=O)c1ccc(I)cc1S(=O)(=O)NC(=O)Nc1nc(C)nc(OC)n1 as the compound, how does the outcome read?
Its outcome is “inactive”.

Which outcome does the source give for C#C[C@]1(O)CC[C@H]2[C@@H]3CCC4=CC(=O)CC[C@@H]4[C@H]3CC[C@@]21CC here?
Its outcome is “inactive”.

With CC(C)CCCCCCc1ccc(O)cc1 as the compound, how does the outcome read?
The outcome was “inactive”.

Which outcome does the source give for CC1(C)C(C=C(Cl)Cl)C1C(=O)OCc1cccc(Oc2ccccc2)c1 (stereo not given) here?
Its outcome is “inactive”.

C#CCOC(=O)[C@@H](C)Oc1ccc(Oc2ncc(Cl)cc2F)cc1 was tested. Which AC50 did it give?
Its AC50 is 11.7 µM (active).

For CC(=O)S[C@@H]1CC2=CC(=O)CC[C@]2(C)[C@H]2CC[C@@]3(C)[C@@H](CC[C@@]34CCC(=O)O4)[C@H]12, which AC50 is on record?
The AC50 was 65.7 µM (active).

Which AC50 does the source give for CCCN(CCC)c1c([N+](=O)[O-])cc(C(F)(F)F)c(N)c1[N+](=O)[O-] here?
Its AC50 is 33.3 µM (active).

For CCCCOCCOCCOCc1cc2c(cc1CCC)OCO2, which outcome is on record?
The outcome was “inactive”.

How did the AC50 turn out when CCCCC(CC)CN1C(=O)C2C3C=CC(C3)C2C1=O (stereo not given) was run?
The AC50 was 86.3 µM (active).

Which outcome does the source give for COc1c(Cl)ccc(Cl)c1C(=O)O here?
The outcome was “inactive”.

Which outcome does the source give for CCCCCOC(=O)COc1cc(N2C(=O)C3=C(CCCC3)C2=O)c(F)cc1Cl here?
Its outcome is “inactive”.

CC(C)(c1ccc(O)cc1)c1ccc(O)cc1 was tested. Which outcome did it give?
The outcome was “inactive”.

Which outcome does the source give for N#CSCSc1nc2ccccc2s1 here?
Its outcome is “inactive”.

COC(=O)CSc1cc(N=c2sc(=O)n3n2CCCC3)c(F)cc1Cl was tested. Which outcome did it give?
The outcome was “inactive”.

For CCOC(=O)COc1cc(-n2ncc(C(F)(F)F)c(C)c2=O)c(F)cc1Cl, which outcome is on record?
Its outcome is “inactive”.

Source: PubChem BioAssay (EPA / NIEHS)
